In PubChem BioAssay AID489038 (National Center for Advancing Translational Sciences (NCATS), 2010):
Results filed as inconclusive are left out. The source made the active and inactive calls. Calls come from the whole dose curve; as a rule, active = well fitted inhibition curve with a large enough effect; inconclusive = small, poorly fitted or top-dose-only effect, or effect the other way; inactive = no such curve, though single readings can be large or run the other way.

assay: DHR3 selectivity assay for inhibitors of ROR gamma transcriptional activity; details: Drosophila S2 Gal4-DHR3 UAS-luciferase, 20 h; series mostly up to 92.2 µM
Description: NIH Molecular Libraries Probe Production Network [MLPCN] NIH Chemical Genomics Center [NCGC] MLPCN Grant: R03 DA026211-01 Assay Provider: Dan Littman, New York University Assay Overview: The retinoic acid-related orphan receptor (ROR) gamma is a transcription factor that has a central role in the differentiation of Th17 cells, a subset of T helper cells that secrete the inflammatory cytokines IL-17A, IL-17F, and IL-22. Th17 cells have been implicated in graft versus host disease, autoimmune disease and asthma. RORgamma is induced in naive T helper cells in the presence of TGF-beta combined with IL-6, IL-21, or IL-23, and thereafter directs the expression of the Th17 lineage cytokines. To identify […] inhibitors, a Drosophila Schneider cell line was stably transfected with two vectors: a gene expressing a fusion of the Gal4 DNA binding domain and the transactivation domain of the Drosophila Hormone Receptor 3 (DHR3), under the control of the metallothionine promoter and a Photinus luciferase reporter regulated by the Gal4 binding site enhancer, UAS. […] Small molecule inhibitors that inhibit components common to the RORgamma and DHR3 assays, such as proteins that interact with general nuclear hormone receptors, will be active in both assays and thus scored as nonselective.
Assay Protocol Summary: For screening, 600 cells in 4 uL/well were dispensed into white solid 1536-well plates (Grenier) using a solenoid-based dispenser. Following transfer of 23 nL compound or DMSO vehicle by a pin tool, the plates were incubated 1 hr at ambient temperature, and 1 uL/well copper sulfate (700 uM final concentration) was added. The plates were centrifuged 15 s at 1000 RPM and incubated 20 hr at ambient temperature. After addition of 1.5 uL Photinus luciferase detection reagent, the plates were incubated 10 min at ambient temperature and then read by an ViewLux (Perkin Elmer) to detect luminescence.
Potency is the fitted concentration of half-maximal effect.

Potency, active:
CC(C)(C)c1ccc(-c2noc(CCC(=O)Nc3cccnc3)n2)cc1 51.2 nM, COCC1CCCCN1C(=O)c1cc(COc2ccc3ncccc3c2)on1 (configuration not stated) 9110 nM, COC(=O)c1ccc(OCC(=O)c2ccc(O)cc2O)cc1 363 nM, CCOC(=O)c1sc(NC(=O)c2ccc(S(=O)(=O)N(C)C)cc2)nc1C 45.7 nM, COC(=O)Cn1c(CN2CCc3ccccc3C2)nc2c1c(=O)n(C)c(=O)n2C 8120 nM, CCOc1ccc(-c2cc(CCCC(=O)NCc3cccnc3)no2)cc1 812 nM, CN(C)S(=O)(=O)c1ccc(NC(=O)/C=C/c2ccccc2Cl)cc1 1620 nM

Potency, inactive:
COc1cc(O)c(C(CC(=O)N2CCCC(C)C2)c2ccc(-c3ccccc3)cc2)c(OC)c1 (configuration not stated), COc1cc(O)c(C(CC(=O)NC2CCCc3ccccc32)c2ccc3c(c2)OCO3)c(OC)c1 (configuration not stated), CC1CCCN(C(=O)CC(c2ccc3c(c2)OCO3)c2cc(C(C)C)ccc2O)C1 (configuration not stated), COc1cc(O)c(C(CC(=O)N2CCCC(C(C)C)C2)c2ccc3c(c2)OCO3)c(OC)c1 (configuration not stated), CC1CCCN(C(=O)CC(c2ccc3c(c2)OCO3)c2ccc(O)cc2O)C1 (configuration not stated), Cc1ccc(C)c(C(CC(=O)N2CCCC(C)C2)c2ccc3c(c2)OCO3)c1O (configuration not stated), COc1cc(O)c(C(CC(=O)N2CCCC(C)C2)c2ccc3ccccc3c2)c(OC)c1 (configuration not stated), COc1cc(O)c(C(CC(=O)N2CCCC(c3nc4ccccc4o3)C2)c2ccc3c(c2)OCO3)c(OC)c1 (configuration not stated), COc1cc(O)c(C(CC(=O)N2CCCC(CN3CCCCC3)C2)c2ccc3c(c2)OCO3)c(OC)c1 (configuration not stated), COc1cc(O)c(C(CC(=O)N2CCCC(C)C2)c2ccccc2C)c(OC)c1 (configuration not stated), COc1cc(O)c(C(CC(=O)N2CCCC(C)C2)c2ccccc2OC)c(OC)c1 (configuration not stated), CC1CCCN(C(=O)CC(c2ccc3c(c2)OCO3)c2cc(-c3ccccc3)ccc2O)C1 (configuration not stated), COc1cc(O)c(C(CC(=O)N2CCC(c3ccccc3)CC2)c2ccc3c(c2)OCO3)c(OC)c1 (configuration not stated), CCC1CCCN(C(=O)CC(c2ccc3c(c2)OCO3)c2c(O)cc(OC)cc2OC)C1 (configuration not stated), COc1cc(O)c(C(CC(=O)N2CCC(C)CC2)c2ccc3c(c2)OCO3)c(OC)c1 (configuration not stated)
